PAX8 reporter: lowers PAX8-driven luciferase in RMG-I cells; RMG-I TPO-luciferase reporter, SteadyGlo, 24 h; inhibition, % at 12.6 µM; 360,000 tested, 1.2% active; AID 652154;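 active means mean replicate inhibition at least 60% with every replicate also reaching 60%; inconclusive means only one of the two criteria is met; inactive means mean below 60% and not all replicates reaching 60%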;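 further: luciferase light reporting Pax8 driven TPO promoter activity; plate controls were median of neutral control wells for no effect and mitoxantrone controls for full effect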
Shn3 inh set2: inhibitors of Schnurri-3 3'UTR reporter in osteoblasts; 360,000 tested, 0.52% active; Clone20 osteoblast Shn3 3'UTR firefly luciferase, 24 h; AID 588674; inhibition, % at 12.5 µM;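 active means mean inhibition of at least 75% with every replicate also reaching 75%; inconclusive means mean inhibition at least 75% but some replicate below; inactive means mean inhibition below 75%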;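 further: 0% = median of neutral control wells and 100% = pilot-screen positive control compound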
KKLEB tox: counter-screen for CF NF-kB inhibitors: cytotoxicity. KKLEB CF airway cells viability, ATPlite luminescence, overnight; stronger effect = lower value; cells stimulated with P. aeruginosa culture filtrate. activity change (cytotoxicity), % at 5 µM. 360,000 tested, 0.36% active. AID 602141;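 active means corrected activity change at or below -50% at 5 µM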
CF NFkB inh: cystic fibrosis NF-kB activation inhibition | KKLEB NF-kB-GFP reporter, PAF-induced, GFP fluorescence overnight | 360,000 tested, 0.86% active | AID 588850 | inhibition, % at 5 µM;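 active means at least 50% inhibition at 5 µM, scaled per plate between neutral and stimulator controls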;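 further: PAF is a Pseudomonas aeruginosa culture filtrate used as stimulus; plate controls were PAF-stimulated DMSO wells for no effect and unstimulated DMSO wells for full effect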
LGR2 antag: Drosophila LGR2 receptor signaling inhibition; HEK293 LGR2, CRE-luciferase, bursicon-stimulated, 4 h; inhibition, % at 9.99 µM; 380,000 tested, 0.35% active;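 active means drop in luminescence signal, shown as inhibition above about 50% in the replicate tests, limit read from the data, passing the limit was not always enough; inconclusive means probably only some replicates passing the limit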;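 further: agonist challenge used bursicon conditioned medium at about half maximal strength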
EWS-Fli block: EWS/Fli transcriptional activity inhibition. A673 NR0B1-luciferase reporter, viability-normalised. inhibition, % at 12.6 µM. 350,000 tested, 0.67% active. AID 651661;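 active means mean inhibition of at least 50% after viability correction, with every replicate also passing that limit; inconclusive means mean reaches 50% but only one of two replicates passes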;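 further: firefly luciferase signal divided by Alamar Blue viability fluorescence both relative to DMSO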
* marks the source's active call; other numbers are inactive results; ? = inconclusive; . = no result shown; ! = not confirmed by another sample. Shown are actives, neighbours in structure and some others; about 2% of the full set was active somewhere.

SMILES	PAX8 reporter	Shn3 inh set2	KKLEB tox	CF NFkB inh	LGR2 antag	EWS-Fli block
O=C(Cn1ncc(Cl)c(Cl)c1=O)NCC1CCCCC1	1	75	-73*	95*	.	?
CO[C@@H]1CN(C)C(=O)c2cc(NC(=O)Nc3ccc(Cl)cc3)ccc2OC[C@H](C)N(C)C[C@H]1C	5	.	.	.	-3	13
CCOC(=O)c1cc([N+](=O)[O-])c([N+](=O)[O-])cc1NC(C)=O	23	98*	-21	60*	-3	62*
C[C@@H]1CN([C@@H](C)CO)C(=O)c2cc(NC(=O)Cc3ccccc3)ccc2O[C@@H](C)CCCCO[C@H]1CN(C)Cc1ccc(C(F)(F)F)cc1	76*	.	.	.	4	16
C[C@H](CO)N1C[C@H](C)[C@H](CN(C)C(=O)NC2CCCC2)Oc2ncc(-c3cccc(C(F)(F)F)c3)cc2C1=O	3	.	.	.	4	-7
COc1cc(C(Nc2ccccn2)c2ccc3ccc(C)nc3c2O)cc(OC)c1O (stereo unspecified)	.	64	-34	74*	15	.
CCNC(=O)C[C@@H]1CC[C@@H]2[C@H](COC[C@@H](O)CN2C(=O)C2CC2)O1	-7	.	.	.	15	-5
C[C@@H]1CN([C@H](C)CO)C(=O)c2cccc(NC(=O)Nc3cccc4ccccc34)c2O[C@@H]1CN(C)C(=O)Nc1ccc(C(F)(F)F)cc1	44	.	.	.	23	-9
CCN(CC)CCC(=O)N1C/C(=C/c2ccccc2)C(=O)/C(=C\c2ccccc2)C1	-13	75	-46	86*	92*	82*
COc1cc(-c2c(CCO)sc3ccccc23)cc(OC)c1OC	17	.	.	.	-7	56*
CCOC(=O)C(=O)/C(C#N)=C/Nc1ccccc1	.	-19	6	0	.	.
COc1ccc(CN(C)C[C@H]2Oc3ccc(NC(=O)Nc4ccc(F)cc4)cc3C(=O)N([C@H](C)CO)C[C@@H]2C)cc1	-15	.	.	.	-11	5
COC(=O)c1ccc2nc(-c3ccc4c(c3)OCO4)cn2c1	21	42	-35	-15	83*	2
Cc1ccc(S(=O)(=O)Oc2ccccc2/C=N/NC(=O)c2nn(C)cc2[N+](=O)[O-])cc1	-2	-8	-7	5	10	.
CC(=O)Nc1ccc2c(c1)C(=O)N(C)[C@H]1CC[C@H](CC(=O)NCc3ccc(Cl)cc3)O[C@@H]1CO2	43	.	.	.	25	0
Cc1cccc(N=C2NN=C(c3ccc4c(c3)OCCO4)CS2)c1	.	-47	-20	4	3	10
COc1cccc(CNc2ncc(C(=O)Nc3cc(OC)c(OC)c(OC)c3)c(C)n2)c1	33	17	-7	-4	-11	52*
Cc1cccc(N2CCN(C(=O)c3ccc(CS(=O)(=O)c4ccccc4C)o3)CC2C)c1 (stereo unspecified)	60	18	-11	53*	.	.
COCC(=O)N1[C@H](CO)[C@@H]2c3ccccc3N(C(=O)NC(C)C)C[C@@H]21	.	.	.	.	8	14
Cn1nnnc1Sc1ncnc2scc(-c3ccc(Br)cc3)c12	100*	96*	-92*	86*	100*	43
CCCCCCCCCCCCCCCCn1cc[n+](CC(C)=O)c1	.	84	-67*	67*	.	.
C=CCN=C1NN=C(c2cc(C)n(CCOC)c2C)CS1	56	4	8	9	?	85*
COc1ccc(S(=O)(=O)Nc2ccc3c(c2)C(=O)N([C@@H](C)CO)C[C@H](C)[C@@H](CN(C)Cc2ccc(C(F)(F)F)cc2)OCCCC[C@H](C)O3)cc1	106*	.	.	.	16	25
O=[N+]([O-])c1ccc(-c2ccc(/C=N/Nc3nc(N4CCCC4)nc(N4CCCC4)n3)o2)cc1	-2	33	-62*	-9	-3	40
O=C(CCN1C(=O)/C(=C\c2ccccc2)SC1=S)N1CCOCC1	-10	-70	0	5	-4	-19
SMILES	PAX8 reporter	Shn3 inh set2	KKLEB tox	CF NFkB inh	LGR2 antag	EWS-Fli block
Cc1ccc(N2CCN(C(=O)c3[nH]c(C(F)(F)F)nc3-c3ccccc3)CC2)cc1	-7	-2	1	1	-8	-3
CO[C@@H](C(=O)N(C)C[C@@H]1OCc2ccccc2-c2ccccc2C(=O)N([C@@H](C)CO)C[C@H]1C)c1ccccc1	-19	.	.	.	-16	-4
C[C@H](CO)N1C[C@H](C)[C@H](CN(C)Cc2ccc(-c3ccccc3)cc2)OCc2ccccc2-c2ccccc2C1=O	16	.	.	.	9	.
C[C@@H]1CCCCO[C@H](CN(C)C(=O)Nc2cccc3ccccc23)[C@@H](C)CN([C@@H](C)CO)C(=O)c2cc(NC(=O)c3ccccc3)ccc2O1	38	.	.	.	14	23
O=C1c2cccc(NCCNCCO)c2C(=O)c2cccc(NCCNCCO)c21	10	-29	13	-82	92*	59*
COc1ccc(OC)c2sc(N(CCN(C)C)C(=O)/C=C/c3cccs3)nc12	79*	?	-98*	68*	8	.
CCOC(=O)c1ccccc1OC(=O)CS(=O)c1ccccc1[N+](=O)[O-] (stereo unspecified)	12	0	11	-21	7	23
C=C(NC(=O)C(=C)NC(=O)c1csc(C2=NC3c4csc(n4)C4NC(=O)c5csc(n5)C(C(C)(O)C(C)O)NC(=O)C5CSC(=N5)/C(=C/C)NC(=O)C(C(C)O)NC(=O)c5csc(n5)C3(CC2)NC(=O)C(C)NC(=O)C(=C)NC(=O)C(=C)NC(=O)C(C(C)C)NC2C=Cc3c(C(C)O)cc(nc3C2O)C(=O)OC4C)n1)C(N)=O (stereo unspecified)	46	86*	-16	-113	-7	74*
NC(CCc1ccccc1)c1csc(NC(=O)Nc2ccccc2Oc2ccccc2)n1 (stereo unspecified)	16	96*	-18	4	-18	31
Fc1ccc(N2C(=S)SC(=Nc3ccccc3)C2=Nc2ccccc2)cc1	.	-9	0	6	10	-37
O=C(c1ccc(CSc2nc3ccncc3[nH]2)cc1)N1CCN(c2cccc(Cl)c2)CC1	14	88*	-7	34	65*	18
C[C@H](NC(=O)[C@@H]1N[C@@H]2c3ccc(-c4cncnc4)c(=O)n3C[C@@H]2[C@H]1CO)c1ccccc1	-18	.	.	.	-14	-5
CC(C)C#Cc1ccc2c(c1)O[C@H](CN(C)C(=O)c1cccnc1)[C@H](C)CN([C@H](C)CO)S2(=O)=O	.	.	.	.	-3	0
CCN1/C(=C/c2cccc[n+]2C)Sc2ccc(OC)cc21	71*	73	3	-42	13	38
COc1ccc(/C=N/NC(=O)c2cc(Br)ccc2O)cc1Cn1cc(Cl)cn1	11	-6	3	-3	-13	0
C[C@@H]1CN([C@H](C)CO)C(=O)c2cc(NC(=O)Nc3ccccc3)ccc2O[C@@H](C)CCCCO[C@H]1CN(C)Cc1ccc(Cl)c(Cl)c1	104*	.	.	.	3	9
c1ccc(-c2nc(-c3nccc4ccccc34)oc2-c2ccccc2)cc1	-43	-39	-6	-7	60*	-29
C[N+]1(C)CC[C@H](OC(=O)[C@@](O)(c2ccccc2)C2CCCC2)C1	-3	2	-67*	-26	4	-3
